Shown are actives, neighbours in structure and some others; about 2.6% of the full set was active somewhere.
Cruzain noTriton: qHTS Assay for Promiscuous and Specific Inhibitors of Cruzain (without detergent) | Cruzipain (Trypanosoma cruzi), P25779 | purified cruzain, Z-FR-AMC fluorescence, no detergent | Potency, µM, without a hit: max response, negative = inhibition, actives largely listed as inhibitors | actives 2.3% (n = 200,000) | AID 1476, 2009;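 further: plate controls were enzyme without inhibitor for no effect and buffer without enzyme for full effect; nearly all actives have a fitted effect of over 40% in size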
Target sequence (P25779 123-467 limits assumed): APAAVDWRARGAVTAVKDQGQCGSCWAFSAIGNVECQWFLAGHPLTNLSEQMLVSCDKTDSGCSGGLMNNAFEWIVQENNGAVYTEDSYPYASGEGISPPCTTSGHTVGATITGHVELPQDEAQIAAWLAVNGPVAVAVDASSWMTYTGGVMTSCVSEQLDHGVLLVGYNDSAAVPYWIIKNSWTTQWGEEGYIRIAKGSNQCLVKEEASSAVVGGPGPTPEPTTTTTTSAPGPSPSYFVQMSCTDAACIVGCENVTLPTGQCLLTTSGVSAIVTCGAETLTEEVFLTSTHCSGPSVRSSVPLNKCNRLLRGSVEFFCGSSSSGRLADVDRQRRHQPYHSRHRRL
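Detergent-free condition (0.00005% Triton X-100) in acetate buffer pH 5.5 with DTT. 1.5 nM enzyme and compound were pre-mixed 15 min, then 2 uM Z-FR-AMC substrate added; reaction progress from fluorescence change between first and third reads (60 s).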
Cruzain inh Det: qHTS Assay for Promiscuous and Specific Inhibitors of Cruzain (with detergent); purified cruzain, Z-FR-AMC fluorescence, 0.01% Triton; AID 1478, 2009; actives 0.43% (n = 200,000); Potency, µM, inactives show max response, negative = inhibition, most hits filed as inhibitors; Cruzipain (Trypanosoma cruzi), P25779;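 further: plate controls were neutral wells for no effect and buffer without enzyme for full effect; nearly all actives have a fitted effect of over 40% in size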
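Read-out: AMC fluorescence (360 nm excitation, 450 nm emission), four reads over 2 min, first-to-third difference used. Conditions: cruzain 1.5 nM, Z-FR-AMC 2 uM, pH 5.5 acetate, 5 mM DTT, 0.01% Triton X-100.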
Numbers without * were called inactive; u = inconclusive; ! = not active in a repeat. The call rests on the fitted dose curve; in most records, active means well fitted curve in the direction sought with a large enough effect; inconclusive means small, poorly fitted or top-dose-only effect, or another doubt; inactive means no such curve, though single readings can be large; an effect the other way counts as inactive or inconclusive. Potency means the concentration at half of the fitted maximal effect.

SMILES	Cruzain noTriton	Cruzain inh Det
CC(C)(C)c1ccc(C(=O)NC(Cc2c[nH]c3ccccc23)C(=O)OCC(=O)c2ccc(Br)cc2)cc1 (stereo unspecified)	10µM*	-4%
Cc1ccc(C(=O)Nc2ccc3cn[nH]c3c2)cc1S(=O)(=O)N1CCCCC1	-29%	-4%
COc1ccc(NC(=O)C(=O)NCCC2=CCCCC2)c(OC)c1	3%	2%
O=C(CCc1nnc2n(Cc3ccccc3Cl)c(=O)c3ccccc3n12)Nc1ccccc1	-3%	-1%
CCOC(=O)C(Cc1ccccc1)C(=O)Nc1ccc(NC(=O)C(Cc2ccccc2)C(=O)OCC)cc1 (stereo unspecified)	7.9µM*	-2%
O=C(CC1S/C(=N/N=C/c2c[nH]c3ccc(OCc4ccccc4)cc23)NC1=O)Nc1ccccc1 (stereo unspecified)	6.3µM*	-4%
N#C/C(=C\c1ccc(-c2ccccc2C(=O)O)o1)c1nc2ccccc2[nH]1	-1%	-1%
CC(C)(CN)CN	10%	1%
CCOc1ccccc1NC(=O)CSc1nccn1Cc1ccc(F)cc1	-8%	-3%
O=C(OCC1OC(n2ccc(=O)[nH]c2=O)C(O)C1OC(=O)c1ccccc1)c1ccccc1 (stereo unspecified)	0%	0%
CCn1c(C(=O)N2CCCC(C(=O)N3CCN(c4cc(C)ccc4C)CC3)C2)cc2sccc21 (stereo unspecified)	u	-8%
COc1cccc(/C=N/NC(=O)CSc2ccccc2C)c1O	-6%	-7%
CCc1ccc(OCC(=O)NNC(=O)CSc2ncnc3sc(C)c(C)c23)cc1	20µM*	1%
CCCCOCCCNc1ncnc2c1[nH]c1ccccc12	-29%	u
COc1ccc(C2=C(C(C)=O)Sc3nnc(-c4ccc(C)cc4)n3N2C(C)=O)cc1OC	u	0%
Cc1ccc(CNC(=O)Cc2csc(Nc3nc(=S)[nH]c4ccccc34)n2)cc1	10µM*	-1%
CCOC(=O)C1=C(C)NC(=S)NC1c1ccc(OC(=O)c2ccco2)cc1 (stereo unspecified)	u	-8%
CC(C)(Oc1ccc(-c2cccc3ccccc23)cc1)C(=O)O	0%	-4%
CCOc1ccccc1OCC(=O)Nc1ccc(Cl)cc1Cl	6%	3%
CCN1C(=O)c2c(C)nc3ccccc3c2C1=O	7%	0%
O=C(O)CCC(=O)Nc1cccc(C(=O)Nc2cccc(Cl)c2)c1	8%	0%
CCOc1ccc(NC(=O)C2(c3cccs3)CCOCC2)cc1	6%	-1%
Clc1ccc(C(c2ccccc2Cl)C(Cl)(Cl)Cl)cc1 (stereo unspecified)	-27%	7%
O=C(O)c1ccc(CNCc2ccccc2)cc1	3%	2%
O=C1c2cccc3c([N+](=O)[O-])ccc(c23)C(=O)N1c1ccccn1	-4%	-11%
SMILES	Cruzain noTriton	Cruzain inh Det
Cc1ccc(S(=O)(=O)c2nc(C)oc2NCc2ccccc2)cc1	20µM*	20µM*
O=[N+]([O-])c1ccc(N2CCOCC2)cc1NC(c1ccccc1)c1ccccc1	u	-6%
COc1ccc(-c2csc(-c3c(N)c(C(=O)c4ccccc4)n4ccccc34)n2)cc1	u	2%
CNC(=O)c1cc2c(=O)n3cc(C)ccc3nc2n(C(C)C)c1=N	u	28µM*
CCCCCCC(=O)Nc1nc(C)c(-c2csc(Nc3cc(OC)ccc3OC)n2)s1	10µM*	-2%
Cc1ccc(C(=O)N/C(=C/c2cccc([N+](=O)[O-])c2)C(=O)NC(C)C)cc1	-2%	0%
CCOc1cc(-c2nc3c(c(CC)nn3-c3ccccc3)c3cc(OC)c(OC)cc23)ccc1O	2%	0%
Cc1cccc(C2=N[C@@H](Cc3ccccc3)CO2)c1	-24%	-1%
O=C1C(SCCO)=C(SCCO)C(=O)c2ccccc21	25µM*!	u
CC(=O)N[C@@H](C=O)[C@@H](O)[C@H](O)[C@H](O)CO	-7%	1%
CCc1ccc(NC(=O)C(C)Oc2nnc(-c3cccs3)c(-c3cccs3)n2)cc1 (stereo unspecified)	20µM*	3%
Cc1cccc(NC(=O)COC(=O)CNC(=O)C2CCCCC2)c1	7.9µM*	7.1µM*
CCc1cc(C(=O)N=Nc2c(O)[nH]c3ccc([N+](=O)[O-])cc23)c2ccccc2n1	-27%	-14%
Cc1sc(NC(=O)Cc2ccc3c(c2)OCO3)nc1-c1ccc2c(c1)CCN2C(=O)c1ccc(F)cc1	6.3µM*	-4%
CC(C)Nc1oc(-c2ccccc2)nc1-c1cccc2ccccc12	-2%	4%

Source: PubChem BioAssay
